Test results published in PubChem BioAssay AID1851 (National Center for Advancing Translational Sciences (NCATS), 2009).
Screen size: about 16,000 compounds; about 5,100 (32%) were called active. About 25% were inconclusive and are not listed. The list shows a part of the results. Values without a mark were called inactive. Calls come from the whole dose curve; as a rule, active = well fitted curve in the direction sought with a large enough effect; inconclusive = small, poorly fitted or top-dose-only effect, or effect the other way; inactive = no such curve, though single readings can be large or run the other way.

biological target: Cytochrome P450 3A4 (Homo sapiens) (UniProt P08684); assay: Cytochrome panel assay with activity outcomes; details: recombinant CYP, pro-luciferin dealkylation, luminescence, p450-cyp3a4; series mostly up to 57.1 µM
% is set by controls: 0 for no effect and ±100 for the full control effect.

Sequence of Cytochrome P450 3A4 (Homo sapiens) (P08684 whole entry, looked up): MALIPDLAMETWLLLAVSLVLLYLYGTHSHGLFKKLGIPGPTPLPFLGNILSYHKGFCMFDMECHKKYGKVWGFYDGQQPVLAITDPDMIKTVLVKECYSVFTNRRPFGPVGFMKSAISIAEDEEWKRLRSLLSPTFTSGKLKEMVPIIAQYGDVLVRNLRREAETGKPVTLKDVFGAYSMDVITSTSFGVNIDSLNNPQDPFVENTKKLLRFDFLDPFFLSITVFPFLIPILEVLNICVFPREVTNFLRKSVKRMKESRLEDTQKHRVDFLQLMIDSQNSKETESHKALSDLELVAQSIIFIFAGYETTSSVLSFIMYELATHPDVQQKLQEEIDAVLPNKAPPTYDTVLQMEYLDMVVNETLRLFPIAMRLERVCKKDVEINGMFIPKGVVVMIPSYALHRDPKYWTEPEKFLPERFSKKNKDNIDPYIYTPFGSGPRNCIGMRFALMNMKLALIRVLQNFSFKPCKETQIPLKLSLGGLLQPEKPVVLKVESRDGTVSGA

SMILES | AC50 | activity, negative = inhibition
COc1ccc2c(c1)OC1=C(C(=O)CCC1)C2C1=C(O)CCCC1=O (stereo not given) | inactive | –
Cc1ccc(NC(=O)N(Cc2ccco2)C(C)c2ccco2)cc1C (stereo not given) | 3.16 µM (active) | –
O=C(O)CCCc1ccc2ccccc2c1 | – | -5.59% [at 11.4 µM]
O=C(NCc1ccc2c(c1)OCO2)C1CC(c2cccc(Br)c2)=NO1 (stereo not given) | 0.708 µM (active) | –
O=C(Nc1ncc(Cc2ccccc2)s1)C1COc2ccccc2O1 (stereo not given) | inactive | –
CCn1c(SCC(=O)OC)nnc1C1CCCCC1 | inactive | –
COc1cc(=O)n(C)c2c(OC[C@@H](O)C(C)(C)O)cccc12 | inactive | –
O=C(COc1ccc(Cl)cc1)N(Cc1ccccc1)c1ccccn1 | 22.4 µM (active) | –
COc1ccc(S(=O)(=O)N2CCN(CC(=O)Nc3cccc(F)c3)CC2)cc1 | 7.94 µM (active) | –
CC(C)NC(=O)N1CCC2(CC1)CCN(S(C)(=O)=O)CC2 | inactive | –
Cc1ccc(Cn2cnc3c(nnn3Cc3ccc(Cl)cc3)c2=O)cc1 | 3.16 µM (active) | –
CC1(C)CC2(CC(C)(C(=O)CSc3nc4ccccc4s3)OC2=O)C(=O)O1 (stereo not given) | 10 µM (active) | –
Cc1cc(NC(=O)c2nn(C)c(C)c2[N+](=O)[O-])no1 | inactive | –
Cc1ccc(C)c(-c2cc(C(=O)NCc3cccs3)c3ccccc3n2)c1 | 1.41 µM (active) | –
O=C(Nc1ccc(Cl)cc1)OCc1cc(-c2ccccc2)on1 | inactive | –
Cc1ccc(-c2c3c(nc4sc(C(N)=O)c(N)c24)CCC3)cc1 | – | 0.806% [at 2.29 µM]
CC(C)C(NC(=O)C1CCCCC1)C(=O)NC1CCN(Cc2ccccc2)CC1 (stereo not given) | inactive | –
CCNc1ncc2nc(CCc3ccccc3)c(=O)n(-c3ccccc3)c2n1 | 5.01 µM (active) | –
O=C(N/N=C/c1cccnc1)c1ccc([N+](=O)[O-])cc1 | inactive | –
CN1CCN(C2CC(=O)N(Cc3ccc(N4CCCC4=O)cc3)C2=O)CC1 (stereo not given) | inactive | –
O=C(CCc1ccccc1)NCc1cccnc1 | 5.01 µM (active) | –
CC(C)(C)c1cc(Br)c(O)c(CN(Cc2cc(C(C)(C)C)cc(Br)c2O)C2CCCCC2)c1 | – | -3.9% [at 11.4 µM]

SMILES | AC50 | activity, negative = inhibition
COCCn1c(C)cc(C2=NNC(=Nc3ccc(F)cc3)SC2)c1C | – | 15.3% [at 11.4 µM]
COCCN1C(=O)C(=O)/C(=C(/O)c2cccc(OC)c2)C1c1ccco1 (stereo not given) | inactive | –
S=c1[nH]c2cc(Cl)ccc2s1 | – | -16.9% [at 2.29 µM]
COc1ccc(OC)c2[nH]c(=O)c(CCNC(=O)c3ccc(S(=O)(=O)N(C)C)cc3)cc12 | inactive | –
Cc1noc(C)c1-c1ccc2ncnc(NCc3ccccc3)c2c1 | 10 µM (active) | –
CCOC(=O)N/N=C1/C[C@@H](O)[C@@H](O)[C@@H]2[C@@H]3C(=O)N(Cc4ccc5c(c4)OCO5)C(=O)[C@H]3CC[C@@H]12 | 3.98 µM (active) | –
Cc1ccc(OCC(=O)Nc2ccc(Cl)cc2)c(-n2nc3ccccc3n2)c1 | – | -10.5% [at 2.29 µM]
COC(=O)C(NNc1ccccc1)(NC(=O)c1ccccc1F)C(F)(F)F (stereo not given) | 1.58 µM (active) | –
Cc1ccc(S(=O)(=O)NC(=O)OC23COCN2COC3)cc1 | – | -8.25% [at 11.4 µM]
O=C(c1ccco1)N1CCC2(CCCN(Cc3ccncc3)C2)CC1 | 5.01 µM (active) | –
COc1cccc(C=NC=Nc2cccc(OC)c2)c1 | 20 µM (active) | –
O=c1c(-c2ccccc2)nc2cnc(N3CCNCC3)nc2n1C1CC1 | 12.6 µM (active) | –
O=C(O)c1ccc(/C=N\N=C2c3ccccc3-c3ccccc32)cc1 | – | -15.1% [at 11.4 µM]
CC(=O)c1cn(CC(=O)Nc2c(C)cccc2C)c2ccccc12 | 11.2 µM (active) | –
NCc1ccc(C(=O)O)cc1 | – | -14.2% [at 11.4 µM]
Cc1cc(OCCNCCO)cc(C)c1Cl | inactive | –
O=C1CC(N2CCN(CCc3ccccn3)CC2)C(=O)N1c1ccc(Cl)cc1 (stereo not given) | inactive | –
NCCCCNCCCN | inactive | –
O=C(O)Cc1sc(-c2ccc(Cl)cc2)nc1-c1ccccc1 | inactive | –
Cc1nc2ccccc2nc1SCC(=O)N1CCC(C)CC1 | – | 3.87% [at 2.29 µM]
NC(N)=NC(=O)Cc1c(Cl)cccc1Cl | inactive | –
CN(C)C(=O)c1ccc(-c2ccc3ncnc(NCc4cccs4)c3c2)cc1 | 10 µM (active) | –

SMILES | AC50 | activity, negative = inhibition
N#CCCn1c(=O)c(-c2ccccc2)nc2cnc(Oc3cccc(Cl)c3)nc21 | inactive | –
COc1ccc(NC(=O)N2CC[C@@]3(CCCN(C(=O)c4ccc(OC)cc4)C3)C2)cc1 | 15.8 µM (active) | –
COc1ccc(-n2c(=O)c(-c3cn(C)c4ccccc34)nc3cncnc32)cc1 | 20 µM (active) | –
c1ccc(Nc2ncnc3ccc(-c4ccc5c(c4)OCO5)cc23)cc1 | 2.51 µM (active) | –
COc1ccccc1CN1CC2(CCN(S(=O)(=O)c3ccccc3)CC2)C1 | 20 µM (active) | –
COc1ccc(/C=N/n2c(-c3cccs3)n[nH]c2=S)cc1 | 8.91 µM (active) | –
Cc1nn(C)c(C)c1CNC(=O)c1cnn2c1NC(c1ccccc1)CC2C(F)(F)F (stereo not given) | 12.6 µM (active) | –
O=C(O)[C@H]1CCCN(CCC=C(c2ccccc2)c2ccccc2)C1 | inactive | –
c1cncc(-c2nccc(NCc3cccs3)n2)c1 | 1 µM (active) | –
CC(=O)Nc1ccc(S(=O)(=O)N2CCN(c3nc(NC4CCCC4)c4ccccc4n3)CC2)cc1 | 3.16 µM (active) | –
CC1=NN(c2ccccc2)C(=O)/C1=C\c1c(C)[nH]n(-c2ccccc2)c1=O | inactive | –
CO[C@@H]1CC[C@@]2(C)[C@@H](CC[C@@]3(C)[C@H]2CC=C2[C@H]4CC(C)(C)[C@H](O)[C@@H](OC(C)=O)[C@]4(CO)[C@H](O)C[C@]23C)[C@@]1(C)CO (tested in a mixture with another compound) | inactive | –
Cc1sc2ccccc2[n+]1CCC(=O)O | – | -6.82% [at 11.4 µM]
Cc1noc(C)c1-c1cncnc1NCc1cccnc1 | 3.16 µM (active) | –
O=C(Cc1ccc(Br)cc1)Nc1ccccc1Sc1ccccc1 | 6.31 µM (active) | –
Cc1noc(C)c1-c1cc(N2CCN(C)CC2)ncn1 | inactive | –
CCOc1ccccc1NC(=O)CCC(=O)O | inactive | –
CC(C)[C@H](N)c1nnc(SCc2ccc(Cl)cc2)o1 | 1.58 µM (active) | –
C/C(=N\NC(=O)c1cccc(F)c1)c1ccc(Br)s1 | inactive | –
O[C@H](CNc1ccccn1)c1ccccc1 | – | -27.1% [at 11.4 µM]
CC(C)(SCc1ccccc1)[C@H](N)C(=O)O | – | -12.3% [at 11.4 µM]
